{"source": "PubChem BioAssay (Tox21)", "note": "Inconclusive results are not listed. Active and inactive are the calls of the source. Calls come from the whole dose curve; as a rule, active = well fitted curve in the direction sought with a large enough effect in the repeat runs; inconclusive = weak or mixed curves; inactive = no such curve, though single readings can be large; an effect the other way counts as inactive or inconclusive. % is set by controls: 0 for no effect and ±100 for the full control effect.", "data": [{"test": "qHTS RealTime-Glo MT Cell Viability Assay in HepG2 cells - 32 hour (AID 1224877); note: nearly all actives have a fitted effect of over 55% in size", "details": "RealTime-Glo luminescence; series mostly up to 76.8 µM; activity change, negative = cytotoxic: at the top concentration", "outline": "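Cells + NanoLuc/prosubstrate dispensed (600 cells/well) → 5 h at 37 C/5% CO2 → compounds in DMSO transferred → 40 h incubation at 37 C, luminescence read at 0, 8, 16, 24, 32, 40 h.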", "values": [{"smiles": "CCCCCCCC/C=C\\CCCCCCCC(=O)OCCCC", "activity change, negative = cytotoxic": "6.1% [at 15.8 µM] (inactive)"}, {"smiles": "CC(C)CC(C)CC(C)CC(C)COC(=O)c1ccccc1C(=O)OCC(C)CC(C)CC(C)CC(C)C", "note": "(stereo unspecified)", "activity change, negative = cytotoxic": "2.28% (inactive)"}, {"smiles": "CCCC/C=C/C=C\\C=O", "activity change, negative = cytotoxic": "-2.84% (inactive)"}, {"smiles": "CCOC(=O)CC(=O)c1ccccc1", "activity change, negative = cytotoxic": "-0.629% (inactive)"}, {"smiles": "CCCCCCCCOS(=O)(=O)O", "activity change, negative = cytotoxic": "3.48% (inactive)"}, {"smiles": "CC(=C(CCOC(=O)C(C)C)SSC(CCOC(=O)C(C)C)=C(C)N(C=O)Cc1cnc(C)nc1N)N(C=O)Cc1cnc(C)nc1N", "activity change, negative = cytotoxic": "0.0201% [at 35.3 µM] (inactive)"}, {"smiles": "CC(=O)/C=C/C1C(C)=CCC(C)C1(C)C", "note": "(stereo unspecified)", "activity change, negative = cytotoxic": "1.9% (inactive)"}, {"smiles": "C[C@H](N)[C@H](O)c1cccc(O)c1", "activity change, negative = cytotoxic": "2.84% [at 35.3 µM] (inactive)"}, {"smiles": "BrCCCCCBr", "activity change, negative = cytotoxic": "-3.4% (inactive)"}, {"smiles": "CCCCCCCCSCC", "activity change, negative = cytotoxic": "1.69% (inactive)"}, {"smiles": "Cc1cccc2nccnc12", "activity change, negative = cytotoxic": "-0.0825% (inactive)"}, {"smiles": "CN(CCOc1ccc(NS(C)(=O)=O)cc1)CCc1ccc(NS(C)(=O)=O)cc1", "activity change, negative = cytotoxic": "2.94% [at 35.3 µM] (inactive)"}, {"smiles": "O=C1c2ccccc2C(=O)N1CCl", "activity change, negative = cytotoxic": "3.27% (inactive)"}, {"smiles": "CN1CCN(CC(=O)N2c3ccccc3C(=O)Nc3cccnc32)CC1", "activity change, negative = cytotoxic": "1.53% [at 6.97 µM] (inactive)"}, {"smiles": "O=C(Nc1ccc(Cl)c(Cl)c1)C1CC1", "activity change, negative = cytotoxic": "-1.68% [at 35.3 µM] (inactive)"}, {"smiles": "On1nnc2ccccc21", "activity change, negative = cytotoxic": "5.61% (inactive)"}, {"smiles": "CCCOC(=O)C(C)O", "note": "(stereo unspecified)", "activity change, negative = cytotoxic": "-2.57% (inactive)"}, {"smiles": "CC(C)N(c1ccccc1)C(C)C", "activity change, negative = cytotoxic": "0.734% (inactive)"}, {"smiles": "OCCC(F)(F)C(F)(F)C(F)(F)C(F)(F)C(F)(F)C(F)(F)C(F)(F)C(F)(F)F", "activity change, negative = cytotoxic": "9.08% (inactive)"}, {"smiles": "CC(C)=CCOC(=O)c1ccccc1", "activity change, negative = cytotoxic": "1.63% (inactive)"}, {"smiles": "CC(=O)NCc1c(I)c(NC(C)=O)c(I)c(C(=O)O)c1I", "activity change, negative = cytotoxic": "-3.13% [at 35.3 µM] (inactive)"}, {"smiles": "COC(=O)[C@@H]1[C@H]2C[C@H]3c4[nH]c5ccccc5c4CCN3C[C@@H]2CC[C@@H]1O", "activity change, negative = cytotoxic": "0.212% [at 35.3 µM] (inactive)"}, {"smiles": "CC(=O)OC(C)OC(=O)C(C)c1ccc(-c2ccccc2)c(F)c1", "note": "(stereo unspecified)", "activity change, negative = cytotoxic": "0.0326% [at 35.3 µM] (inactive)"}, {"smiles": "COc1ccc(S(=O)(=O)N2c3ccc(Cl)cc3[C@@](O)(c3ccccc3Cl)[C@H]2C(=O)N2CCC[C@@H]2C(N)=O)cc1OC", "activity change, negative = cytotoxic": "-4.8% [at 35.3 µM] (inactive)"}, {"smiles": "CC(COC(C)(C)C)OCCCO", "note": "(stereo unspecified)", "activity change, negative = cytotoxic": "-0.71% (inactive)"}, {"smiles": "NS(=O)(=O)c1cc2c(cc1Cl)CN(C1CCCCC1)C2=O", "activity change, negative = cytotoxic": "-0.492% [at 35.3 µM] (inactive)"}]}, {"test": "A CellTox Green Cytotoxicity Assay to monitor cytotoxicity in HepG2 cells - 24 hour (AID 1224878); note: nearly all actives have a fitted effect of over 45% in size", "details": "CellTox Green fluorescence; series mostly up to 76.8 µM; cytotoxicity: at the top concentration", "outline": "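HepG2 cells were seeded together with the CellTox Green dye at 600 cells/well, left 5 h at 37 C/5% CO2, then given compounds in DMSO. Fluorescence from dye bound to dead-cell DNA was read repeatedly over 40 h of treatment at 37 C.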", "values": [{"smiles": "CCCCCCCC/C=C\\CCCCCCCC(=O)OCCCC", "cytotoxicity": "-11.8% [at 15.8 µM] (inactive)"}, {"smiles": "CC(C)CC(C)CC(C)CC(C)COC(=O)c1ccccc1C(=O)OCC(C)CC(C)CC(C)CC(C)C", "note": "(stereo unspecified)", "cytotoxicity": "6.66% (inactive)"}, {"smiles": "CCCC/C=C/C=C\\C=O", "cytotoxicity": "15.4% (inactive)"}, {"smiles": "CCOC(=O)CC(=O)c1ccccc1", "cytotoxicity": "18.8% (inactive)"}, {"smiles": "CCCCCCCCOS(=O)(=O)O", "cytotoxicity": "-15.7% (inactive)"}, {"smiles": "CC(=O)/C=C/C1C(C)=CCC(C)C1(C)C", "note": "(stereo unspecified)", "cytotoxicity": "-6.13% (inactive)"}, {"smiles": "C[C@H](N)[C@H](O)c1cccc(O)c1", "cytotoxicity": "-12.3% [at 35.3 µM] (inactive)"}, {"smiles": "BrCCCCCBr", "cytotoxicity": "-3.27% (inactive)"}, {"smiles": "Cc1cccc2nccnc12", "cytotoxicity": "-13.4% (inactive)"}, {"smiles": "C[C@@H]1O[C@@H](O[C@@H]2[C@@H](O)[C@H](OCCc3ccc(O)c(O)c3)O[C@H](CO[C@@H]3O[C@H](CO)[C@@H](O)[C@H](O)[C@H]3O)[C@H]2OC(=O)/C=C/c2ccc(O)c(O)c2)[C@H](O)[C@H](O)[C@H]1O", "cytotoxicity": "16.7% (inactive)"}, {"smiles": "CN(CCOc1ccc(NS(C)(=O)=O)cc1)CCc1ccc(NS(C)(=O)=O)cc1", "cytotoxicity": "-20.7% [at 35.3 µM] (inactive)"}, {"smiles": "O=C1c2ccccc2C(=O)N1CCl", "cytotoxicity": "0.874% (inactive)"}, {"smiles": "CN1CCN(CC(=O)N2c3ccccc3C(=O)Nc3cccnc32)CC1", "cytotoxicity": "-12.6% [at 6.97 µM] (inactive)"}, {"smiles": "O=C(Nc1ccc(Cl)c(Cl)c1)C1CC1", "cytotoxicity": "-26.6% [at 35.3 µM] (inactive)"}, {"smiles": "On1nnc2ccccc21", "cytotoxicity": "-1.04% (inactive)"}, {"smiles": "CCCOC(=O)C(C)O", "note": "(stereo unspecified)", "cytotoxicity": "4.25% (inactive)"}, {"smiles": "CCC(C)NC(N)=O", "note": "(stereo unspecified)", "cytotoxicity": "14.7% (inactive)"}, {"smiles": "CC(C)N(c1ccccc1)C(C)C", "cytotoxicity": "-6.37% (inactive)"}, {"smiles": "OCCC(F)(F)C(F)(F)C(F)(F)C(F)(F)C(F)(F)C(F)(F)C(F)(F)C(F)(F)F", "cytotoxicity": "-0.91% (inactive)"}, {"smiles": "COC(=O)[C@@H]1[C@H]2C[C@H]3c4[nH]c5ccccc5c4CCN3C[C@@H]2CC[C@@H]1O", "cytotoxicity": "0.462% [at 35.3 µM] (inactive)"}, {"smiles": "CC(=O)OC(C)OC(=O)C(C)c1ccc(-c2ccccc2)c(F)c1", "note": "(stereo unspecified)", "cytotoxicity": "12.2% [at 35.3 µM] (inactive)"}, {"smiles": "COc1ccc(S(=O)(=O)N2c3ccc(Cl)cc3[C@@](O)(c3ccccc3Cl)[C@H]2C(=O)N2CCC[C@@H]2C(N)=O)cc1OC", "cytotoxicity": "-3.35% [at 35.3 µM] (inactive)"}, {"smiles": "CC(COC(C)(C)C)OCCCO", "note": "(stereo unspecified)", "cytotoxicity": "-13.2% (inactive)"}, {"smiles": "NS(=O)(=O)c1cc2c(cc1Cl)CN(C1CCCCC1)C2=O", "cytotoxicity": "2.74% [at 35.3 µM] (inactive)"}, {"smiles": "CC(=O)NCCCCCC(=O)O", "cytotoxicity": "-4.59% [at 35.3 µM] (inactive)"}]}]}
